± gives the standard deviation.
Experiments:
Conditions in all cases: modulator concentration 10 µM
[1] = system: RAW-Dual (murine macrophage reporter line); assay: NF-kB reporter (SEAP) activity fold change vs agonist alone; higher = enhanced NF-kB activity
How it was run: (§1)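 In 384-well plates holding 50 000 RAW-Dual murine macrophage reporter cells per well, compound at 10 μM final was pre-incubated for 1 hour at 37 °C, after which a PRR agonist was added overnight. Supernatant SEAP read with QUANTI-Blue at 620 nm absorbance reported NF-κB, and Lucia luciferase read with QUANTI-Luc luminescence reported IRF. Fold change values come from dividing each reporter signal by the mean of agonist-only control wells on the same plate, averaged over replicate plates with propagated errors.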

[2] = system: RAW-Dual (murine macrophage reporter line); assay: IRF reporter (Lucia luciferase) activity fold change vs agonist alone; higher = enhanced IRF activity
How it was run: as §1

[3] = system: RAW-Dual (murine macrophage reporter line); assay: viability score (confluency relative to resting cells, overnight) (fraction); higher = more viable, active = viable (0.7 or more)
How it was run: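 Compound was added at a final 10 μM to RAW-Dual macrophages in 384-well plates and left overnight. Confluency was imaged with IncuCyte, and two masks were generated in IncuCyte software over all imaged wells. Each viability score is confluency relative to resting cells, and a compound met the cutoff only when both masks were above 70% of resting cells.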

[4] = agonist: CpG ODN 1826 0.5 ug/mL

Row | SMILES | NF-kB reporter [1, 4] | NF-kB reporter ([1]; agonist: LPS 0.1 ug/mL) | NF-kB reporter ([1]; agonist: MPLA […]) | IRF reporter ([2]; agonist: 3'3'-cGAMP 10 ug/mL) | IRF reporter ([2]; agonist: LPS 0.1 ug/mL) | IRF reporter ([2]; agonist: MPLA […]) | viability score [3]
1 | CC(C)(C)NCC(O)COc1cccc2c1CCC(=O)N2.Cl (centres undefined) | 1.14 ± 0.17 | 1.12 ± 0.25 | 1.03 ± 0.12 | 0.941 ± 0.037 | 1.33 ± 0.26 | 1.03 ± 0.19 | 0.995 (active)
2 | O=C1OC(CNS(=O)(=O)c2ccccc2Cl)CN1c1ccc(Cl)c(Cl)c1 (centres undefined) | 1.08 ± 0.078 | 1.22 ± 0.11 | 0.926 ± 0.058 | 1.13 ± 0.06 | 1.11 ± 0.068 | 1.08 ± 0.24 | 1.01 (active)
3 | Nc1ncnc2c1ncn2[C@@H]1O[C@H](COP(=O)(O)O)[C@@H](O)[C@H]1O [Prestw-356] | 1.37 ± 0.16 | 1.09 ± 0.11 | 1.23 ± 0.12 | 1.32 ± 0.069 | 1.21 ± 0.16 | 1.36 ± 0.28 | 1.03 (active)
4 | CCC(=O)NS(=O)(=O)c1ccc(-c2c(-c3ccccc3)noc2C)cc1 | 0.921 ± 0.14 | 1.2 ± 0.26 | 0.905 ± 0.05 | 0.971 ± 0.051 | 1.47 ± 0.31 | 1.25 ± 0.1 | 0.996 (active)
5 | CN(C)CCOC(c1ccccc1)c1ccccc1.Cl | 1.12 ± 0.16 | 1.11 ± 0.089 | 0.985 ± 0.11 | 0.791 ± 0.029 | 1.17 ± 0.1 | 1.03 ± 0.12 | 0.999 (active)
6 | Cc1cccc(N2C(=O)C(=Cc3cccc([N+](=O)[O-])c3)SC2=S)c1C | 0.964 ± 0.1 | 1.02 ± 0.094 | 0.937 ± 0.06 | 0.853 ± 0.035 | 1.57 ± 0.17 | 1.29 ± 0.11 | 0.989 (active)
7 | Clc1ccc(-c2nc(N3CCCCC3)nc3ccccc23)cc1 | 0.444 ± 0.033 | 0.975 ± 0.051 | 1.09 ± 0.041 | 0.839 ± 0.047 | 0.953 ± 0.073 | 1.39 ± 0.12 | 0.993 (active)
8 | CCCC(=O)Nc1ccc(OCC(O)CNC(C)C)c(C(C)=O)c1.Cl (centres undefined) | 1.14 ± 0.1 | 1.03 ± 0.05 | 0.983 ± 0.022 | 0.94 ± 0.054 | 1.01 ± 0.12 | 0.864 ± 0.11 | 0.999 (active)
9 | COc1ccc(OC)c(Nc2nc(-c3c(C)nc4sccn34)cs2)c1 | 0.853 ± 0.073 | 0.961 ± 0.1 | 1.21 ± 0.13 | 0.925 ± 0.046 | 1.43 ± 0.094 | 1.75 ± 0.15 | 1.01 (active)
10 | c1cncc(CSc2ccc(-c3ccncc3)nn2)c1 | 0.532 ± 0.17 | 0.711 ± 0.071 | 0.919 ± 0.062 | 0.53 ± 0.037 | 0.647 ± 0.079 | 0.58 ± 0.13 | 0.892 (active)
11 | Cc1ccccc1C(=O)N(Cc1cccnc1)c1nc2c(F)cccc2s1 | 0.288 ± 0.019 | 0.749 ± 0.063 | 0.645 ± 0.038 | 1.34 ± 0.06 | 1.06 ± 0.11 | 0.952 ± 0.093 | 0.984 (active)
12 | Cc1cccc(N(CC(=O)Nc2ccc3c(c2)OCO3)S(C)(=O)=O)c1 | 0.716 ± 0.06 | 0.934 ± 0.068 | 1 ± 0.098 | 0.784 ± 0.04 | 1.19 ± 0.071 | 1.22 ± 0.13 | 1.02 (active)
13 | COc1ccc(NC(=O)c2cn(-c3cc(N4CCCCC4)ncn3)cn2)cc1F | 1.31 ± 0.074 | 1.13 ± 0.086 | 1.22 ± 0.035 | 1.52 ± 0.45 | 1.01 ± 0.1 | 1.23 ± 0.3 | 0.97 (active)
14 | COc1ccc(OC)c(C2CC(c3ccc(Cl)cc3)=NN2S(C)(=O)=O)c1 (centres undefined) | 0.853 ± 0.073 | 0.897 ± 0.09 | 1.04 ± 0.12 | 0.829 ± 0.068 | 1.15 ± 0.22 | 1.19 ± 0.43 | 0.986 (active)
15 | CS(=O)(=O)c1ccc(C2=C(c3ccccc3)C(=O)OC2)cc1 | 0.962 ± 0.09 | 1.04 ± 0.071 | 0.975 ± 0.042 | 1.05 ± 0.058 | 0.97 ± 0.074 | 0.946 ± 0.084 | 0.997 (active)
16 | Cc1ccc(C=C2Oc3c(ccc(O)c3CN3CCN(CCO)CC3)C2=O)cc1 | 1.12 ± 0.086 | 1.01 ± 0.13 | 1.19 ± 0.11 | 1.02 ± 0.038 | 1.39 ± 0.21 | 1.55 ± 0.3 | 1.02 (active)
17 | O.S=c1nc[nH]c2nc[nH]c12 | 0.844 ± 0.037 | 0.902 ± 0.1 | 0.989 ± 0.11 | 0.768 ± 0.035 | 1.23 ± 0.28 | 1.36 ± 0.57 | 0.994 (active)
18 | CN(Cc1cnc2nc(N)nc(N)c2n1)c1ccc(C(=O)NC(CCC(=O)O)C(=O)O)cc1 (centres undefined) [Prestw-373] | 0.987 ± 0.24 | 0.701 ± 0.04 | 0.87 ± 0.072 | 0.614 ± 0.037 | 1.16 ± 0.19 | 1.01 ± 0.13 | 0.791 (active)
19 | CN1C(CC(=O)c2ccccc2)CCCC1CC(O)c1ccccc1.Cl (centres undefined) | 0.601 ± 0.16 | 1.01 ± 0.097 | 0.964 ± 0.083 | 0.815 ± 0.041 | 0.996 ± 0.21 | 1.03 ± 0.15 | 0.988 (active)
20 | c1ccc(CCn2c3ccccc3c3nnc(SCCN4CCCCC4)nc32)cc1 | 0.232 ± 0.018 | 1.05 ± 0.061 | 1.02 ± 0.061 | 0.81 ± 0.075 | 1.57 ± 0.17 | 1.57 ± 0.11 | 1.01 (active)
21 | C[C@H](Oc1ccc(S(C)(=O)=O)cc1C(=O)N1CCN(c2ncc(C(F)(F)F)cc2F)CC1)C(F)(F)F | 0.902 ± 0.073 | 0.807 ± 0.11 | 0.936 ± 0.056 | 0.821 ± 0.074 | 1.03 ± 0.038 | 0.706 ± 0.15 | 1 (active)
22 | COc1ccc(N(CC(=O)N2CCc3ccccc3C2)S(C)(=O)=O)cc1Cl | 1.18 ± 0.12 | 1.05 ± 0.077 | 0.987 ± 0.059 | 1.06 ± 0.033 | 1.52 ± 0.12 | 1.11 ± 0.13 | 1.01 (active)
23 | CC(=Cc1ccccc1)CN1CC(C)OC(C)C1 (centres undefined) | 0.788 ± 0.063 | 0.788 ± 0.05 | 1.04 ± 0.12 | 0.933 ± 0.044 | 1.28 ± 0.074 | 1.47 ± 0.17 | 0.956 (active)
24 | CSC1CCN(C(=O)Nc2ccc(C)c(C)c2)C1 (centres undefined) | 1.03 ± 0.38 | 0.953 ± 0.11 | 0.985 ± 0.063 | 0.906 ± 0.038 | 0.954 ± 0.17 | 1.09 ± 0.11 | 0.999 (active)
25 | COc1ccc(C2CNC(=O)C2)cc1OC1CCCC1 (centres undefined) | 2.76 ± 0.37 | 2.2 ± 0.43 | 1.63 ± 0.1 | 0.942 ± 0.03 | 0.963 ± 0.18 | 1.17 ± 0.089 | 0.973 (active)
26 | O=C(CCCn1nc(-c2ccc(F)cc2)ccc1=O)Nc1cc(Cl)ccc1Cl | 1.01 ± 0.16 | 1.06 ± 0.091 | 0.989 ± 0.11 | 1.06 ± 0.066 | 1.03 ± 0.076 | 1.11 ± 0.18 | 1.02 (active)
27 | COc1cc(Nc2ncc3c(n2)-c2ccc(Cl)cc2C(c2c(F)cccc2OC)=NC3)ccc1C(=O)O | 0.416 ± 0.036 | 0.72 ± 0.038 | 0.775 ± 0.081 | 0.974 ± 0.045 | 1.06 ± 0.062 | 1.06 ± 0.15 | 0.92 (active)

Source: the supplement of paper PMC10646978
